From ChEMBL document CHEMBL1961873, “Compounds: GSK PKIS; Assays: Nanosyn kinase panel” (2012) come the findings set out here.

The inhibition is the change of the read-out against control, counted positive when it falls.

Assay [1] deals with T1, Ephrin type-B receptor 2 (Homo sapiens) (UniProt P29323).
T1 sequence (whole entry): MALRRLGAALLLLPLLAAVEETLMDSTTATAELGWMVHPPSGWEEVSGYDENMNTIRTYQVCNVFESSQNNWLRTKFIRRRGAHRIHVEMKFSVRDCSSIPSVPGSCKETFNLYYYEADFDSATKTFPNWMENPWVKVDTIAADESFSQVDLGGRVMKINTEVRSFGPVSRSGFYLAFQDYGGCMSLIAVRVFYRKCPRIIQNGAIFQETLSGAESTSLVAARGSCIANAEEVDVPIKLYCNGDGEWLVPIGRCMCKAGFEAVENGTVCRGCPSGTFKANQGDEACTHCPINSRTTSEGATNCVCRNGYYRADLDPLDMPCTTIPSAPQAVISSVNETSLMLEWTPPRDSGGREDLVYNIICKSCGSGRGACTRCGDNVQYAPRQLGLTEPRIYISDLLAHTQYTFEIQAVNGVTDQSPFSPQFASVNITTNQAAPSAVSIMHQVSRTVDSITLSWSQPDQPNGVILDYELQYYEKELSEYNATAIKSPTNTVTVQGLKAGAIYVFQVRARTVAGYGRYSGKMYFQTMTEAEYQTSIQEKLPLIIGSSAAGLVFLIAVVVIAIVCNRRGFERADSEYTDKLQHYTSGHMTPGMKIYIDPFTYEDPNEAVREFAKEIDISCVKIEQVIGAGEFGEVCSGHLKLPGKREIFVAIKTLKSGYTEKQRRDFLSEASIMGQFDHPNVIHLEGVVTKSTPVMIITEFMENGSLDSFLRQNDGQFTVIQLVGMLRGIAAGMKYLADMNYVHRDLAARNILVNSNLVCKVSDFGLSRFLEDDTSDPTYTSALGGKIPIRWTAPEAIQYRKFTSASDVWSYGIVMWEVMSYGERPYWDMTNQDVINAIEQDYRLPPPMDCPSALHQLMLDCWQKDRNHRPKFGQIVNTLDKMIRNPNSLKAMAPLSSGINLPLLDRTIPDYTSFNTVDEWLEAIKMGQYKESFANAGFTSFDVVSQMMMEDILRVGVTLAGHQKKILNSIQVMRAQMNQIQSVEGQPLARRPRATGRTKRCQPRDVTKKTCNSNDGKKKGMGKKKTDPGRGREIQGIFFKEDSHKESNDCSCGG
As to conditions: at 1 µM.

Assay [2] has as its target T2, Ephrin type-B receptor 3 (Homo sapiens) (UniProt P54753).
T2 sequence (whole entry): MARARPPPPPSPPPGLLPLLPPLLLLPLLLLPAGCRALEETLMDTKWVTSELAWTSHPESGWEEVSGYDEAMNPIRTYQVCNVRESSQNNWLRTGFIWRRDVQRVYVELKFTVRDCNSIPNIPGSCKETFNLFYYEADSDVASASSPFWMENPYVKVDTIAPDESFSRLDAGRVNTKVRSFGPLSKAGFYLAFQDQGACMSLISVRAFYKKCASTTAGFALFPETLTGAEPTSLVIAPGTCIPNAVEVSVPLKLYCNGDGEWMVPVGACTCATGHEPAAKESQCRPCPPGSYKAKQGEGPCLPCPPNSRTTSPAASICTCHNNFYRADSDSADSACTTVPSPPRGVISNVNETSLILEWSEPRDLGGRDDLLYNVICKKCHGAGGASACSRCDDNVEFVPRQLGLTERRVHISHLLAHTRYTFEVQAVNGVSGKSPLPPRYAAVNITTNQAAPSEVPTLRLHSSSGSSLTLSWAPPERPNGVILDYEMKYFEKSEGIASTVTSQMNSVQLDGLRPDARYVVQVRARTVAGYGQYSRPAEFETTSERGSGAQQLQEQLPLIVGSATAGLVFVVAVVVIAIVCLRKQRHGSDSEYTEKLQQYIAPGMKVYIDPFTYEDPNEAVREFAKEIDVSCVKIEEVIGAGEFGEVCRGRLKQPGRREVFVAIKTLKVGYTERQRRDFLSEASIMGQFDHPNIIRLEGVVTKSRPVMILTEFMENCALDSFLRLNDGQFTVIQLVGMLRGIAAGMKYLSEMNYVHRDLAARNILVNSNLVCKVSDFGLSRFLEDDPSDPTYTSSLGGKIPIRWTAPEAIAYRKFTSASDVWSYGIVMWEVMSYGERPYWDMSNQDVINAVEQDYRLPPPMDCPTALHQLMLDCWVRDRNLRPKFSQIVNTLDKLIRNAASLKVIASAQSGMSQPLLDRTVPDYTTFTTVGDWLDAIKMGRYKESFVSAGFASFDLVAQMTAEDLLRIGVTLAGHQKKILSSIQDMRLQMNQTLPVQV
The conditions noted are these: at 0.1 µM.

For assay [3], the target named is T2, Ephrin type-B receptor 3 (Homo sapiens). The conditions noted are these: at 1 µM.
Assay [4] concerns the target T3, Ephrin type-B receptor 4 (Homo sapiens) (UniProt P54760).
T3 sequence (whole entry): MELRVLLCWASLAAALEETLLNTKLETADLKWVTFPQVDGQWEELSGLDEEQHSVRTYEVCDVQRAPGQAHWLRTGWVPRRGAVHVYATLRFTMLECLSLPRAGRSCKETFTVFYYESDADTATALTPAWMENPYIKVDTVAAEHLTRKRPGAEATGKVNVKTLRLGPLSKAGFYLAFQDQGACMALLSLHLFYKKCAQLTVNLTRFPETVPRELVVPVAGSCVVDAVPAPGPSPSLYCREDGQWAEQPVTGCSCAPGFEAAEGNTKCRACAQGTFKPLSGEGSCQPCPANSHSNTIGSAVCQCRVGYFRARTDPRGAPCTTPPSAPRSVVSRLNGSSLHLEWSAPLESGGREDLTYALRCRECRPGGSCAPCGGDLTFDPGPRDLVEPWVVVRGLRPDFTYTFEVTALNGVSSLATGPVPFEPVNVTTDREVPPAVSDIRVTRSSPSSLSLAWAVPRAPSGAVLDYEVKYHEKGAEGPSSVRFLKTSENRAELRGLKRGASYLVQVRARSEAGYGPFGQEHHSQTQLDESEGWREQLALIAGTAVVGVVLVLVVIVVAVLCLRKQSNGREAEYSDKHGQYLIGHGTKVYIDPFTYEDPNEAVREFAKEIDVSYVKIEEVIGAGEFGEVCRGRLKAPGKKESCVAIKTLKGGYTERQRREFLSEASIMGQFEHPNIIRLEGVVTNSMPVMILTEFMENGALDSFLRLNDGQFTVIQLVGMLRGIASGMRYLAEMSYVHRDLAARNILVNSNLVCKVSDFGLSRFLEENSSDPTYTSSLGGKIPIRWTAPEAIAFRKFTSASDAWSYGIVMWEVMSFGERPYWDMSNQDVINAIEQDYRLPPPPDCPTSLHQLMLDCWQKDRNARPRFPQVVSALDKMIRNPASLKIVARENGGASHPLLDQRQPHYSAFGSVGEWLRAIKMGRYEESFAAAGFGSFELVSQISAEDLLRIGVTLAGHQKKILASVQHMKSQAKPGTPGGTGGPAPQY
The conditions noted are these: at 0.1 µM.

The target of assay [5] is T3, Ephrin type-B receptor 4 (Homo sapiens). As to conditions: at 1 µM.
Assay [6] addresses Receptor tyrosine-protein kinase erbB-2 (Homo sapiens) (UniProt P04626). As to conditions: at 0.1 µM.
The target is the same in assay [7]. The conditions noted are these: at 1 µM.
Assay [8] concerns the target Receptor tyrosine-protein kinase erbB-4 (Homo sapiens) (UniProt Q15303). As to conditions: at 0.1 µM.
Assay [9] shares this target. As to conditions: at 1 µM.
Assay [10] addresses Tyrosine-protein kinase Fer (Homo sapiens) (UniProt P16591). As to conditions: at 0.1 µM.
The target is the same in assay [11]. As to conditions: at 1 µM.
Assay [12] deals with Tyrosine-protein kinase Fes/Fps (Homo sapiens) (UniProt P07332). As to conditions: at 0.1 µM.
Assay [13] has the same target. The conditions noted are these: at 1 µM.
Assay [14] concerns the target Fibroblast growth factor receptor 1 (Homo sapiens) (UniProt P11362). As to conditions: at 0.1 µM.
Assay [15] has the same target. The conditions noted are these: at 1 µM.
Assay [16] addresses Fibroblast growth factor receptor 2 (Homo sapiens) (UniProt P21802). As to conditions: at 0.1 µM.
Assay [17] shares this target. The conditions noted are these: at 1 µM.
The target in assay [18] is Fibroblast growth factor receptor 3 (Homo sapiens) (UniProt P22607). The conditions noted are these: at 0.1 µM.
Chain of Fibroblast growth factor receptor 3 (Homo sapiens) (P22607 23-806 limits assumed): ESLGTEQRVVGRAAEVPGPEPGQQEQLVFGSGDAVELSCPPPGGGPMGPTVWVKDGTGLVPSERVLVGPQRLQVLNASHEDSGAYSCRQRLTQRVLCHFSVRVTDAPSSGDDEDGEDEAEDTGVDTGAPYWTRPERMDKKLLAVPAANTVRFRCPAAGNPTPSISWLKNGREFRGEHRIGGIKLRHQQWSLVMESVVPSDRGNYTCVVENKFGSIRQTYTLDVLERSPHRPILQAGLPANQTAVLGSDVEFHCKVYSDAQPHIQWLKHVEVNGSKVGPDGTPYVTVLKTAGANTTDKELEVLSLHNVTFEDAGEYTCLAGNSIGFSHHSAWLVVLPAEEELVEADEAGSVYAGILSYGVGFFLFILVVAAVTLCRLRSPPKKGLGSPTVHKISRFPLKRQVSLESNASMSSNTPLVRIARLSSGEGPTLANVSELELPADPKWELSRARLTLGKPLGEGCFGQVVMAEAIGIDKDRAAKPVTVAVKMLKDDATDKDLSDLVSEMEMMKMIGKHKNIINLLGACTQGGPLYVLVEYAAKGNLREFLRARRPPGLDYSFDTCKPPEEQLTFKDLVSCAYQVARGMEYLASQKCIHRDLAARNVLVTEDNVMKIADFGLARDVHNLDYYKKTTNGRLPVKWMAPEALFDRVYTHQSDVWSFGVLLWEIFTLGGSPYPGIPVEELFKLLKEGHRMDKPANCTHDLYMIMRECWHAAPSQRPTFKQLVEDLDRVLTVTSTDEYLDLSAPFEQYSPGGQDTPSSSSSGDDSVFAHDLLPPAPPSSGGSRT
For assay [19] the target is unchanged. As to conditions: at 1 µM.
Assay [20] concerns the target Fibroblast growth factor receptor 4 (Homo sapiens) (UniProt P22455). As to conditions: at 0.1 µM.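 Further: values are mean percent inhibition of FGFR4.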

Chain of Fibroblast growth factor receptor 4 (Homo sapiens) (P22455 22-802 limits assumed): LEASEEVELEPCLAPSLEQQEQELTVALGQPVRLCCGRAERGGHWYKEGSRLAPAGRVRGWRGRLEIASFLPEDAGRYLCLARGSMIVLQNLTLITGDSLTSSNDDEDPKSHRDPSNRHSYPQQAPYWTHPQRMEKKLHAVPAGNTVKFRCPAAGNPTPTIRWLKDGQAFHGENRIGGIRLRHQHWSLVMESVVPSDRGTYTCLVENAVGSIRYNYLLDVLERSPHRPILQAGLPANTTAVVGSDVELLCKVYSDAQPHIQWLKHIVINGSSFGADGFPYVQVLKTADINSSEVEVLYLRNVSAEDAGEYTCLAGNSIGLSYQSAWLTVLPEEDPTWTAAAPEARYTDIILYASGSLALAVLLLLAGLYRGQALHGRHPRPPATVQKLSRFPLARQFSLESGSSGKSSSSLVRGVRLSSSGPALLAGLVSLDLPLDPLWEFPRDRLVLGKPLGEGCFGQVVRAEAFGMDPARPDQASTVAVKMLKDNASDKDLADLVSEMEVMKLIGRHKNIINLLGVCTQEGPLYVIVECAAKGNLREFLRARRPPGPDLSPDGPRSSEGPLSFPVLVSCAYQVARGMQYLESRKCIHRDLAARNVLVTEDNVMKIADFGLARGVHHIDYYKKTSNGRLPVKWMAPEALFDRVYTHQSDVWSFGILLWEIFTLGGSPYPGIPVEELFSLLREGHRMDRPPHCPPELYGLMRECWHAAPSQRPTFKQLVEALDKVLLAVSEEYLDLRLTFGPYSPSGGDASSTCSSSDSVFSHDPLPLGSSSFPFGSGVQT
Chain of Fibroblast growth factor receptor 2 (Homo sapiens) (P21802 22-821 limits assumed): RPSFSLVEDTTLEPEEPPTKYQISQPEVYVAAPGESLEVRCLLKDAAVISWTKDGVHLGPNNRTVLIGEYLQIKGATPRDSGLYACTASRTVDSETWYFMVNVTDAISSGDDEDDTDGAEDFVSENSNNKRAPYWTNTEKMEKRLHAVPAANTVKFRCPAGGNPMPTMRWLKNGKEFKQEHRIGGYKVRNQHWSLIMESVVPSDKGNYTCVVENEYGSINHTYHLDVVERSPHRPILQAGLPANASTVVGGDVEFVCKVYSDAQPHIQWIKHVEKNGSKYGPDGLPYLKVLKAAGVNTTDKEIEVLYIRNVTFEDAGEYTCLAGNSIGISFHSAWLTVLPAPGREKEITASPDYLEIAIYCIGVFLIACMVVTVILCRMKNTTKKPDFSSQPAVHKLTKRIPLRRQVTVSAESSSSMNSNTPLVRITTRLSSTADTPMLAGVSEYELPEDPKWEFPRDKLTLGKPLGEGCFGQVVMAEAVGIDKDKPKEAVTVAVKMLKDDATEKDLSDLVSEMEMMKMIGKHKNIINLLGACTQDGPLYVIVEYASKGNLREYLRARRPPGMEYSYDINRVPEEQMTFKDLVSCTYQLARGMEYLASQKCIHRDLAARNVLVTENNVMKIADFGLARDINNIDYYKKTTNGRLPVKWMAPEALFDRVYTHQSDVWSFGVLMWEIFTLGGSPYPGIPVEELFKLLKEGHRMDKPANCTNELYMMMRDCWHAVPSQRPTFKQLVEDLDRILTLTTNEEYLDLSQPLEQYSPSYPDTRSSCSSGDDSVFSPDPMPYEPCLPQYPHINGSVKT
Chain of Receptor tyrosine-protein kinase erbB-4 (Homo sapiens) (Q15303 whole entry): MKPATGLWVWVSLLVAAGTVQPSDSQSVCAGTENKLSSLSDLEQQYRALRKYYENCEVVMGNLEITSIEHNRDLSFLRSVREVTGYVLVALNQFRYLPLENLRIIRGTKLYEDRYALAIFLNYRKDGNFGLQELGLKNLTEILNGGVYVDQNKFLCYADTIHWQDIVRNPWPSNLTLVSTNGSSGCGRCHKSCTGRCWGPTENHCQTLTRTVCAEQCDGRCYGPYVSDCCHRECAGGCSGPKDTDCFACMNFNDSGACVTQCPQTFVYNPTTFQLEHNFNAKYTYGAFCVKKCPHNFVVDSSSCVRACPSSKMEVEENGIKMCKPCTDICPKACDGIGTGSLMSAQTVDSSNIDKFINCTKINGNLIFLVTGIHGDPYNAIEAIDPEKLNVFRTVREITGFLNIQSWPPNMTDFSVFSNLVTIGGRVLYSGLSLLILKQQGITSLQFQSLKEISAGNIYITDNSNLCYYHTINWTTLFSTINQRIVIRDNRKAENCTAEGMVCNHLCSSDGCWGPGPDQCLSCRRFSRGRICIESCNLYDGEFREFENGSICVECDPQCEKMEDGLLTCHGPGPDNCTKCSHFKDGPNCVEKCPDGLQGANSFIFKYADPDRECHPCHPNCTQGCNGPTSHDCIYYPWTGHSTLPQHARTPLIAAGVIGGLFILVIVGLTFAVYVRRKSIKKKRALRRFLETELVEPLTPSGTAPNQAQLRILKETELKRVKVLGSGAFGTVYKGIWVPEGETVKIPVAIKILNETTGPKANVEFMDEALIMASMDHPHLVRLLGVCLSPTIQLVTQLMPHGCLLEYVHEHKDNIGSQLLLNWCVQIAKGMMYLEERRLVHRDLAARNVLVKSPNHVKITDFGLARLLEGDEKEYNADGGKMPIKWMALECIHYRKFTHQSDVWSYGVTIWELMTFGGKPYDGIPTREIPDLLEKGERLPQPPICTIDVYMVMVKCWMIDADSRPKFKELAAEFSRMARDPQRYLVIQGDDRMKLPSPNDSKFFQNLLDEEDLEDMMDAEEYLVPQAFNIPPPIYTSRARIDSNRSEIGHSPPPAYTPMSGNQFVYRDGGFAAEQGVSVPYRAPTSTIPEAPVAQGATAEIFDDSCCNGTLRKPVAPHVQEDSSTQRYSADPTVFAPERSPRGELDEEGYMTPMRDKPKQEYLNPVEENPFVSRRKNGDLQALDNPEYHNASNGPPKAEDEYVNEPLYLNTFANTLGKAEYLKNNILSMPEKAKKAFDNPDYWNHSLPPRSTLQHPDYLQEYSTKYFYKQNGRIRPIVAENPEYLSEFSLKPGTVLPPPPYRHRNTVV
Chain of Tyrosine-protein kinase Fer (Homo sapiens) (P16591 whole entry, looked up): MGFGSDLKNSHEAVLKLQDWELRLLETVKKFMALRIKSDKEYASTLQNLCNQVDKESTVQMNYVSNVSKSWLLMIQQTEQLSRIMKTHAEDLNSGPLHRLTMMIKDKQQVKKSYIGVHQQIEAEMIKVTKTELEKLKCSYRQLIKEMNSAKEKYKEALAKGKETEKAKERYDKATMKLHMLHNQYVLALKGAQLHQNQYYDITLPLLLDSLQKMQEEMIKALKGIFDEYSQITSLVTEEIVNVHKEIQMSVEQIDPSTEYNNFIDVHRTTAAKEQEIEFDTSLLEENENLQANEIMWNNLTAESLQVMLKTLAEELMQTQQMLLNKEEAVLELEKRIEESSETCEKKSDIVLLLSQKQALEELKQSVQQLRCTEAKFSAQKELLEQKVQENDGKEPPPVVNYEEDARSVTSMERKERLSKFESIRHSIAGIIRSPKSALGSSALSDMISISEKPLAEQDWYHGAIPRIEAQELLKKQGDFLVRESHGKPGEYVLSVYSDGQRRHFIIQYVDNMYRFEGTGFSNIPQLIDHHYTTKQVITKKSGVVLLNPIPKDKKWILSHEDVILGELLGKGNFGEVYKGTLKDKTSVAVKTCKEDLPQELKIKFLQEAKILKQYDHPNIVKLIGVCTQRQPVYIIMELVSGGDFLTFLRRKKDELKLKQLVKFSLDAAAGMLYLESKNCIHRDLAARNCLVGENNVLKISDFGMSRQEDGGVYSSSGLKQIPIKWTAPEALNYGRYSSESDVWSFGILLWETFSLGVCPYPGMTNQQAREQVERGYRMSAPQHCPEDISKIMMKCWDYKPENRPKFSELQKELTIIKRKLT

On to `O=C1Nc2ccc(I)cc2C1=Cc1cc(Br)c(O)c(Br)c1`, for which the inhibition was determined as 6.84% in assay [1]; 0.93% in [2]; 5.23% in assay [3]; 5.1% in assay [4]; 4.33% in [5]; 3.38% in [6]. Also, the inhibition in [7] was 2.46%; in assay [8] it was 5.63%; in [9], 10.5%; in [10], -1.96%; in [11] it was 4.37%; in assay [12], 3.93%. Moreover, the inhibition in assay [13] stood at 4.1%; in assay [14] it was 5.92%; in assay [15], 2.51%; in assay [16], 8.24%; in assay [17], 7.14%; in assay [18], 6.43%. Moreover, the values for the inhibition in assay [19] and in assay [20] were 5.73% and 5.1%, respectively.
Regarding `CCS(=O)(=O)c1ccc(OC)c(Nc2ncc(-c3ccccc3Cl)o2)c1`, the inhibition in assay [1] is 8.86%; in assay [2] it was 4.07%; in [3], 3.23%; in [4], 1.77%; in assay [5], 1.22%; in [6], -1.67%. For the same molecule, the inhibition in assay [7] is 1.42%; in assay [8] it was 4.14%; in assay [9], 4.95%; in assay [10], -0.76%; in assay [11], 2.34%; in assay [12] it was 0.35%. The inhibition in [13] was determined as 0.33%; in assay [14], 2.09%; in [15], 7.29%; in [16], 6.83%; in [17], 33%; in assay [18], 6.65%. Further, the inhibition in assay [19] was 32.4%; in assay [20], 3.96%.
Turning to `c1ccc(Oc2ccc(Nc3ncc(-c4ccccc4)o3)cc2)cc1`, the inhibition in assay [1] was 9.65%; in assay [2] it was 2.67%; in assay [3] it was 0.66%; in assay [4], 2.42%; in assay [5], 0.76%; in assay [6] it was -0.01%. The inhibition in assay [7] amounted to 1.41%; in assay [8] it was 4.29%; in assay [9] it was 5.09%; in assay [10], 2.19%; in assay [11], 1.64%; in assay [12], 0.55%. Further, the inhibition in assay [13] was 0.4%; in assay [14] it was -1.76%; in assay [15], 2.11%; in [16] it was 1.12%; in assay [17] it was 3.49%; in [18], 4.41%. The inhibition in assay [19] was 4.9%; in assay [20] it was 2.77%.
Regarding `Fc1ccc(-c2c(-c3ccncc3)nc3n2CCS3)cc1`, the inhibition in assay [1] is 6.7%; in [2] it was 1.23%; in assay [3], 1.23%; in [4], -4.56%; in assay [5] it was -2.17%; in assay [6], 1.03%. Further, the inhibition in [7] is 0.17%; in assay [8], 2.91%; in assay [9], 4.97%; in [10], 0.77%; in assay [11] it was 1.89%; in assay [12] it was 1.15%. Moreover, the inhibition was 0.99% in [13]; -4.25% in assay [14]; 0.23% in assay [15]; -1.78% in [16]; 0.6% in assay [17]; 1.37% in [18]. The inhibition in assay [19] is 1.47%; in assay [20], -6.43%.
Regarding `C#Cc1cccc(Nc2ncnc3ccc(OCCCCNCCS(C)(=O)=O)cc23)c1`, the inhibition in assay [1] is 19.4%; in assay [2], 4.21%; in assay [3] it was 0.73%; in assay [4], 1.68%; in assay [5] it was -1.52%; in assay [6], 6.37%. For the same molecule, the inhibition in assay [7] stood at 29.9%; in [8] it was 24.8%; in assay [9] it was 63.8%; in assay [10] it was 2.76%; in [11] it was 3.37%; in [12], 2.69%. Further, the inhibition in assay [13] was 6.01%; in assay [14], 0.37%; in assay [15], 0.98%; in [16] it was 1.4%; in assay [17], 2.36%; in assay [18], 5.79%. The inhibition in assay [19] is 3.33%; in assay [20], -4.44%.
As to `NS(=O)(=O)c1ccc(N/N=C2\C(=O)Nc3ccc(-c4cnco4)cc32)cc1`, the inhibition is 7.61% in [1]; -2.23% in assay [2]; -3.53% in assay [3]; -2.49% in assay [4]; -0.26% in [5]; 4.9% in assay [6]. Moreover, the inhibition in assay [7] was 13.6%; in [8], 5.79%; in assay [9] it was 14.2%; in [10] it was 1.03%; in assay [11], 0.94%; in assay [12], 0.3%. Further, the inhibition is 0.19% in assay [13]; -2.98% in assay [14]; 2.6% in assay [15]; -0.2% in [16]; 15.2% in assay [17]; -0.63% in assay [18]. In addition, the inhibition in assay [19] is 10.1%; in assay [20] it was -3.55%.
